Measured values from PubChem BioAssay AID504904 (The Scripps Research Institute Molecular Screening Center, 2011).
The list shows a part of the results. Unmarked numbers belong to inactive results. The source made the active and inactive calls. Rule as the data show it: active = activation above about 18%; inactive = the rest.

biological target: Mu-type opioid receptor (Homo sapiens) + Delta-type opioid receptor (Homo sapiens) (UniProt P35372+P41143); assay: agonists of MOR-DOR heterodimerization, confirmation, cell-based, luminescence (AID 504904); conditions: cells, luminescence complementation, at 9.3 µM, stronger effect = higher value;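 also: 0% = vehicle-treated cells and 100% = reference agonist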
Sequence (P35372 whole entry, looked up): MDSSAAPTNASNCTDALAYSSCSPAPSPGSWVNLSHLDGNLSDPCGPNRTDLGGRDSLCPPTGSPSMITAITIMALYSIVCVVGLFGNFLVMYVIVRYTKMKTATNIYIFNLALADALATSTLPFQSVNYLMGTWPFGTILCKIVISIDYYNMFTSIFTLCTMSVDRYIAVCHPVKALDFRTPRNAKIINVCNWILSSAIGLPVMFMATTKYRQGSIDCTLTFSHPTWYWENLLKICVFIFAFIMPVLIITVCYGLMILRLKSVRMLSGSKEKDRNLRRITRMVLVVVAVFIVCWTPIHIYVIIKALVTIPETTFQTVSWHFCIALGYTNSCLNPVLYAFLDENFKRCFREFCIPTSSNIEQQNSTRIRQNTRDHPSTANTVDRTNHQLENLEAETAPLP
Sequence (P41143 whole entry, looked up): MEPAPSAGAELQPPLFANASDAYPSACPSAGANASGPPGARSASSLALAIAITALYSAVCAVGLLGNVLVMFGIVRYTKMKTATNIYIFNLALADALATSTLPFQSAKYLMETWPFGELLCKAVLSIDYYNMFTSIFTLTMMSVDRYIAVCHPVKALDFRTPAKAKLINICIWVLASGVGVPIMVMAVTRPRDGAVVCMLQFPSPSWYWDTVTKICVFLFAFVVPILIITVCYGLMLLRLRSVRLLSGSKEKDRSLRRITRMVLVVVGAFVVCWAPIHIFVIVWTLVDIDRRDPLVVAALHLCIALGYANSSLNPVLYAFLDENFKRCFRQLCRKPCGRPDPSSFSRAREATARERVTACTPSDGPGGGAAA

Row | SMILES | activation
1 | Cc1ccc(O)c(NC(=S)NC(=O)COc2ccc(Br)cc2)c1 | 2.92%
2 | CC1CCCN(CCOCCOc2ccccc2-c2ccccc2)C1 (stereo unspecified) | 1.28%
3 | CCc1ccc(C(CNc2nc(C(F)(F)F)nc3ccccc23)N(C)C)cc1 (stereo unspecified) | 42.4% (active)
4 | CCOC(=O)C1(CC2CCCCO2)CCN(Cc2nc(-c3cccs3)oc2C)CC1 (stereo unspecified) | 49.1% (active)
5 | N#CC(C(=O)c1ccc(S(=O)(=O)N2CCCCCC2)cc1)c1nc2ccccc2[nH]1 (stereo unspecified) | 6.41%
6 | Cc1cc(C)cc(C(=O)N(CCc2ccccc2)C2=CC3CCC(C2)N3C)c1 (stereo unspecified) | 137% (active)
7 | Cc1ccc(Nc2ccccc2N)cc1 | 3.92%
8 | CN(C)C(CNC(=O)Cc1ccc([N+](=O)[O-])cc1)c1ccccc1 (stereo unspecified) | 164% (active)
9 | Clc1ccc(COn2c(-c3ccc(Cl)cc3Cl)nc3ncccc32)cc1 | 2.83%
10 | COC(=O)c1ccc(C23CC4(C2)[C@H](CN(Cc2cccnc2)[C@@H]4c2ccccc2)C3c2ccc(Cl)nc2)cc1 (stereo partly specified) | 17.2%
11 | COc1ccc(-n2nnnc2-c2nc3ccccc3s2)cc1 | 3.47%
12 | O=C(NCc1cn2ccsc2n1)Nc1ccc(Cl)cc1 | 7.03%
13 | Cc1ccc(CN(C(=O)c2sc3ccccc3c2Cl)C2CCS(=O)(=O)C2)cc1 (stereo unspecified) | 24.1% (active)
14 | CC(OC(=O)/C=C/c1ccccc1)C(=O)Nc1ccc(C(N)=O)cc1 (stereo unspecified) | -2.09%
15 | CN(C)C(CNC(=O)c1cc2ccccc2o1)c1ccccc1 (stereo unspecified) | 1.4%
16 | N#C/C(=C(/O)COC(=O)COc1ccc(Cl)cc1)c1nc2ccccc2[nH]1 | 13.4%
17 | Cc1ccc(S(=O)(=O)N(CC(=O)Nc2cccnc2)c2ccc(Br)cc2)cc1 | 20.6% (active)
18 | CC(c1cccnc1)N(CCN(C)C)C(=O)Nc1ccc(Cl)c(Cl)c1 (stereo unspecified) | -0.05%
19 | C=C(C)COc1ccc(-c2n[nH]c(C)c2-c2ccccc2)c(O)c1 | 13.3%
20 | Cc1ccc(CNC(=O)CC(NC(=O)c2ccccc2)c2ccccc2)cc1 (stereo unspecified) | -2.24%
21 | Cc1ccc(OCC(=O)Nc2ccc(NC(=O)c3cccs3)cc2)c(C)c1 | 421% (active)
